KCNQ2 inh: rat KCNQ2 potassium channel inhibitors, primary screen, cell-based, CHO-K1, FluxOR thallium flux, B-score; Potassium voltage-gated channel subfamily KQT member 2 (Rattus norvegicus), O88943; 310,000 compounds, 1.1% hits; 20 min; stronger effect = lower value; B-score at 10 µM;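 active = fluorescence ratio B-score at most minus 3 library SDs, with starting brightness B-score within 2 library SDs, cut at about -5.5 in these data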
Target sequence (O88943 whole entry, looked up): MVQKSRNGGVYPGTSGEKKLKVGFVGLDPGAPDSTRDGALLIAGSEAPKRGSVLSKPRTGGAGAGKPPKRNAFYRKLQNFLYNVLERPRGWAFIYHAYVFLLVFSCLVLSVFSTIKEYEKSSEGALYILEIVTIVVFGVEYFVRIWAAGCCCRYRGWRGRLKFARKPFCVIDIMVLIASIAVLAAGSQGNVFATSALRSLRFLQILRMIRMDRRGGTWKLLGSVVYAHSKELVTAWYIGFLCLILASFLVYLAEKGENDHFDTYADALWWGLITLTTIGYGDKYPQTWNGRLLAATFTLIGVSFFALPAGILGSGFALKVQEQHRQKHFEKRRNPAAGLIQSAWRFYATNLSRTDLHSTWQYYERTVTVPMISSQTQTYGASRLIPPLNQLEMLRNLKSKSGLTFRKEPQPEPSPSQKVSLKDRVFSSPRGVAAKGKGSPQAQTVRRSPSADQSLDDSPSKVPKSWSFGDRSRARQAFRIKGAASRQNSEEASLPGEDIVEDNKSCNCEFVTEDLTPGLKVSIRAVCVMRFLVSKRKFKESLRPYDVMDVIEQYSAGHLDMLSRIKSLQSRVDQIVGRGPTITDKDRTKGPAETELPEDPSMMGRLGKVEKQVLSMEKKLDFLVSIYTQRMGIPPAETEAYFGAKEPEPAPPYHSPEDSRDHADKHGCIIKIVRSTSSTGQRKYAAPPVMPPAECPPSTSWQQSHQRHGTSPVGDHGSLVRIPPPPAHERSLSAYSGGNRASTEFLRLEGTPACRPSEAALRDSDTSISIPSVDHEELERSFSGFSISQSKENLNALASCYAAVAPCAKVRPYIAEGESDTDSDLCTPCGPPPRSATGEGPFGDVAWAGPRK
KCNQ2 pot: potentiators of rat KCNQ2 potassium channel. Potassium voltage-gated channel subfamily KQT member 2 (Rattus norvegicus), O88943. CHO-K1 KCNQ2, FluxOR thallium flux fluorescence; stronger effect = higher value. B-score at 10 µM. 310,000 compounds, 0.54% hits. AID 2239, 2010;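 active = fluorescence ratio B-score at least 3 SD of library B-scores, with initial fluorescence B-score within 3 of them, cut at about 5.3 in these data; same plate scores as AID 2156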;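 note: B-score of peak minus minimum over baseline fluorescence ratio after K+ and Tl+ stimulus; positive B-score means potentiation of KCNQ2 with more thallium influx and brighter signal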
KCNQ2 block conf: rat KCNQ2 potassium channel inhibitors, confirmation, cell-based, thallium flux | activity change, negative = inhibition, % at 10 µM | KCNQ2-expressing cells, inhibition; stronger effect = lower value | shares compounds with KCNQ2 inh | 1,000 compounds, 57% hits | AID 493025, 2011
KCNQ1 spec: human KCNQ1 channel inhibition, counter-screen for KCNQ2 inhibitor project, cell-based, FluxOR thallium flux. shares compounds with KCNQ2 inh. KCNQ1-expressing cells, FluxOR thallium flux fluorescence; stronger effect = lower value. activity change, negative = inhibition, % at 10 µM. 1,000 compounds, 15% hits;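 active = activity change at least 3 SD of negative controls below their mean in both duplicate wells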;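 note: CHO cells stably transfected with KCNQ1 and depolarized by potassium stimulus; peak minus minimum fluorescence over baseline after thallium addition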
CHO parental ctr: thallium flux change in parental CHO cells, counter-screen for KCNQ2 inhibitor project; shares compounds with KCNQ2 inh; stronger effect = lower value; activity change, % at 10 µM; 1,000 compounds, 14% hits; AID 493029, 2011
KCNQ2 inh confirm: rat KCNQ2 channel inhibitors, confirmation, cell-based, automated patch clamp, single concentration; shares compounds with KCNQ2 inh; KCNQ2-expressing cells, automated patch clamp current; calls only at 10 µM; 550 compounds, 49% hits
Each line names hits and unclear results; the compound was inactive in the other large screens (follow-up assays come after a bar, where shown). Hits are enriched below; roughly 1.6% of the tested compounds scored in any of these assays. Unless noted, the rule behind the calls is not given here.

COc1cc(C(=O)Nc2cccc(C)c2C)c(Br)c(OC)c1OC	KCNQ2 inh -8 | KCNQ2 block conf -24% | KCNQ1 spec inactive | CHO parental ctr inactive | KCNQ2 inh confirm active
COc1ccccc1NS(=O)(=O)c1ccc(Cl)c(NC(=S)NC(=O)C2CCCC2)c1	none (no result: KCNQ2 pot)
CCOC(=O)C1(P(=O)(c2ccc(Cl)cc2)c2ccc(Cl)cc2)CCC1	KCNQ2 inh -7.2 | KCNQ2 block conf -29% | KCNQ1 spec inactive | CHO parental ctr inactive | KCNQ2 inh confirm active
CC(=O)Oc1ccc(Cn2cnc3cc4ccccc4cc32)cc1	none
Nc1nc(-c2ccccc2)c(-c2ccccc2)o1	none (no result: KCNQ2 pot)
COc1cccc(-c2nc(CS(=O)(=O)CC(=O)NC3CCCCCC3)c(C)o2)c1	none (no result: KCNQ2 pot)
Cc1cccc(N(C)C(=S)Oc2ccc3ccccc3c2)c1	none (no result: KCNQ2 pot)
CC(=O)c1cccc(NC(=O)c2ccc(C)c(S(=O)(=O)N3CCOCC3)c2)c1	none
CCOC(=O)c1c(-c2ccccc2)csc1NC(=O)C(C)NCc1ccco1 (configuration not stated)	KCNQ2 inh -7.2 | KCNQ2 block conf -31% | KCNQ1 spec inactive | CHO parental ctr inactive | KCNQ2 inh confirm inactive
Cc1ccsc1C(=O)OC1CCOC1=O (configuration not stated)	none
N#CC(C#N)=C1C=CC=CN1/C(=C\c1ccccc1)C(=O)c1cccs1	KCNQ2 inh -10 | KCNQ2 block conf inactive | KCNQ1 spec inactive | CHO parental ctr inactive
Cc1cc(C)c(OCC(=O)N2CC=C(c3ccccc3)CC2)c(C)c1	KCNQ2 inh -6.89 | KCNQ2 block conf -29.0% | KCNQ1 spec inactive | CHO parental ctr inactive | KCNQ2 inh confirm inactive
CCOC(=O)CN1C(=O)NC(C)(c2ccc(OC(F)F)cc2)C1=O (configuration not stated)	none (no result: KCNQ2 pot)
C(=C\c1ccccc1)/CSc1nnc(-c2ccncc2)n1Cc1ccco1	none (no result: KCNQ2 pot)
Cc1ccccc1SCC(=O)Nc1cc(C(F)(F)F)ccc1N1CCOCC1	KCNQ2 inh -9.5 | KCNQ2 block conf -30% | KCNQ1 spec inactive | CHO parental ctr inactive | KCNQ2 inh confirm inactive
Cc1cc(C)c2nc(-c3cccc(Cl)c3)c(C)c(C(=O)N3CCOCC3)c2c1	KCNQ2 inh -8.8 | KCNQ2 block conf -28% | KCNQ1 spec inactive | CHO parental ctr inactive | KCNQ2 inh confirm active
O=C(OCCN1CCOCC1)c1ccc2c(c1)OCCO2	none (no result: KCNQ2 pot)
CC(=O)c1cc(C#N)c(Oc2cccc(C(F)(F)F)c2)nc1C	none (no result: KCNQ2 pot)
COc1ccc(-c2cc(C(=O)N3CC(C)CC(C)C3)c3ccccc3n2)cc1OC (configuration not stated)	KCNQ2 inh -11 | KCNQ2 block conf -31% | KCNQ1 spec inactive | CHO parental ctr inactive | KCNQ2 inh confirm active
COc1ccc2oc(C(=O)N3CCN(C(c4ccccc4)c4ccccc4)CC3)c(C)c2c1	KCNQ2 inh -10 | KCNQ2 block conf inactive | KCNQ1 spec inactive | CHO parental ctr inactive
C=CC[n+]1c(/C=C2\C=Cc3cc(C)ccc3N2CC)ccc2ccccc21	KCNQ2 inh -9.78 | KCNQ2 block conf inactive | KCNQ1 spec inactive | CHO parental ctr inactive
O=C(CCNc1cccc(F)c1)c1cccc([N+](=O)[O-])c1	KCNQ2 inh -6.71 | KCNQ2 block conf inactive | KCNQ1 spec inactive | CHO parental ctr inactive
CCCc1cc(=O)[nH]c(SCC(=O)Nc2ccc([N+](=O)[O-])cc2C#N)n1	none (no result: KCNQ2 pot)
CCOc1ccc(NC2=CC(=O)CCC2)cc1	none (no result: KCNQ2 pot)
COc1ccc(N2CCN(C(=O)c3oc4ccccc4c3C)CC2)cc1	none (no result: KCNQ2 pot)
Cc1ccc(NCc2nc3ccccc3n2C)cc1	none
N#Cc1ccccc1NC(=O)CSC1=Nc2ccccc2C2CC=NN12 (configuration not stated)	none (no result: KCNQ2 pot)
O=C1NC2(CCCC2)C(=O)N1Cc1cc(=O)n2ccsc2n1	none (no result: KCNQ2 pot)
COc1cc(/C=N/Nc2nc(C)cc(=O)[nH]2)ccc1OC(=O)c1cccnc1	none
C=CCn1c(=S)[nH]c2cc(C(=O)Nc3ccc(OC)c(OC)c3)ccc2c1=O	none (no result: KCNQ2 pot)
COc1cccc(OC)c1C(=O)Nc1ccccc1Sc1ccccc1	KCNQ2 inh -7 | KCNQ2 block conf inactive | KCNQ1 spec inactive | CHO parental ctr inactive
NC(=O)CCn1c(=O)oc2ccccc21	none
O=C(NCc1ccccc1)NC1(C(=O)N2CCN3CCCC3C2)CCCCC1 (configuration not stated)	none
Cc1cccc(NC(=O)CNC(=O)N2CC(=O)Nc3ccccc32)c1C	none (no result: KCNQ2 pot)
O=C(COC(=O)c1ccc2c(c1)S(=O)(=O)N=C1CCCCCN12)NCCc1ccc(F)cc1	none
COc1ccc(-c2nc(N3CCCCCC3)sc2C(=O)c2ccccc2)cc1	none (no result: KCNQ2 pot)
CCC(C)Sc1cccc(-c2nc3ccc(C)cn3c2NCc2ccccc2)c1 (configuration not stated)	none (no result: KCNQ2 pot)
O=C(CN1CCN(S(=O)(=O)c2ccccc2)CC1)Nc1ccccc1C(=O)c1ccccc1	none (no result: KCNQ2 pot)
O=C(CCC(=O)Nc1ccccc1)NNC(=O)c1ccco1	none
CCOC(=O)c1c(-c2ccccc2)csc1NC(=O)CSc1ccccc1	KCNQ2 inh -8.2 | KCNQ2 block conf -38% | KCNQ1 spec -27% | CHO parental ctr inactive | KCNQ2 inh confirm inactive
CC(C)(C)c1cc(C(c2cccnc2)N2CCN(CCO)CC2)cc(C(C)(C)C)c1O (configuration not stated)	KCNQ2 inh -9.2 | KCNQ2 block conf -26% | KCNQ1 spec inactive | CHO parental ctr inactive | KCNQ2 inh confirm inactive
O=C(Nn1c(-c2ccc(Br)cc2)nc2ccccc2c1=O)c1ccc([N+](=O)[O-])cc1	none (no result: KCNQ2 pot)
Cc1ccccc1C(=O)NC1CCN(CC(=O)Nc2ccccc2Cl)CC1	none
O=C(NCc1ccccc1)c1ccc(Cl)c(NC2=NC3CS(=O)(=O)CC3S2)c1 (configuration not stated)	none
CCN1CCN(S(=O)(=O)c2ccc(Cl)c(C(=O)N(C)Cc3cccc(Cl)c3Cl)c2)CC1	KCNQ2 inh -6.9 | KCNQ2 block conf inactive | KCNQ1 spec inactive | CHO parental ctr inactive
COCCSc1ccccc1C(=O)Nc1nnc(COC)s1	none (no result: KCNQ2 pot)
CC(C)C(=O)Nc1csc(C(F)(F)F)c1-c1ccccc1	none (no result: KCNQ2 pot)
COc1cc(C2CC(=O)Nc3ccccc3S2)cc(OC)c1OC (configuration not stated)	KCNQ2 inh -8.47 | KCNQ2 block conf inactive | KCNQ1 spec inactive | CHO parental ctr inactive
COC(=O)c1sccc1NC(=O)Nc1cccc(C(C)=O)c1	none
Cc1ccc(C(=O)CSc2nnc(-c3ccco3)n2CC2CCCO2)cc1 (configuration not stated)	none
COc1cccc(-n2c(SCC(=O)Nc3nc4ccccc4s3)nc3ccccc3c2=O)c1	KCNQ2 inh -7 | KCNQ2 block conf inactive | KCNQ1 spec inactive | CHO parental ctr inactive

Source: PubChem BioAssay
